# Screening results deposited in PubChem BioAssay by National Center for Advancing Translational Sciences (NCATS).
# FMDV antiviral = foot and mouth disease virus antiviral activity; AID 1159524; FMDV antiviral cell-based qHTS; actives 1.2% (n = 410,000); Potency, µM (series often up to 57.9 µM), usual class: inhibitors; calls by dose curve; tested in HEK293T cells; also: read-out not given here; nearly all actives have a fitted effect of over 45% in size
# FBPA Giardia inh = Giardia lamblia aldolase inhibition. A8B2U2. Potency, µM (top dose mostly 59.6 µM), most hits filed as inhibitors. actives 0.71% (n = 290,000). purified Giardia FBPA; also: nearly all actives have a fitted effect of over 55% in size
# Target sequence (A8B2U2 whole entry, looked up): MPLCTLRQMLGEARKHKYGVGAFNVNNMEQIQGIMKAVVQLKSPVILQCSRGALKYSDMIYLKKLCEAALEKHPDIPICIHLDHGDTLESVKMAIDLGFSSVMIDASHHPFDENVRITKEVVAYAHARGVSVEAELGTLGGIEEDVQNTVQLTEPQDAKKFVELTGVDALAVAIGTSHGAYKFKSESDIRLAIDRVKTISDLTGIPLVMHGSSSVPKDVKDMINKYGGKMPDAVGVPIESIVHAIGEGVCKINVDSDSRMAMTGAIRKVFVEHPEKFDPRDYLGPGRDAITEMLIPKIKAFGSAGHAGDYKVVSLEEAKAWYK
#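 40 nM FBPA preincubated 10 min at RT with compound (up to 57.5 uM final), then substrate plus GAPDH/TPI/NAD/arsenate coupling and diaphorase/resazurin added. Fluorescence read after 20 min at RT, 525/598 nm.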
# Vaccinia Venus = inhibitors of vaccinia virus (Venus reporter). Vaccinia virus Venus reporter expression, fluorescence. Potency, µM (top dose mostly 36.5 µM), hits mostly inhibitors. actives 0.46% (n = 330,000); calls by dose curve; tested in A549 cells; also: nearly all actives have a fitted effect of over 30% in size
# HCMV inh = inhibitors of human cytomegalovirus | HFF cells, HCMV-luciferase reporter, 72 h; hits give low values | activity change, negative = inhibition, % at 57.5 µM | actives 4.5% (n = 410,000) | AID 1259415; in the data active = activity change below about -60%; inconclusive = no clear call, values can overlap the other calls; inactive = above about -39%
#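 Cell-based, HFFs, 1000 cells/well, 16 h 37C; cpds in DMSO + HCMV-luc, MOI 1 PFU/cell; 72 h 37C; OneGlo luminescence after 5 min RT; norm. to buffer vs Salinomycin 10uM.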
# HCV inhibitor = blocks hepatitis C virus; Huh7.5.1 HCVcc-Cre infection, luciferase reporter, 44 h; Potency, µM (doses to about 41.8 µM), actives largely listed as inhibitors; actives 3.4% (n = 340,000); AID 651820
#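 Cells seeded at 1,000/well and cultured 4 h, then compounds added followed by HCVcc-Cre virus (~0.5 moi). After 44 h further culture, luciferase substrate was added, plates held 15 min at room temperature, and luminescence read for 15 sec.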
# Vaccinia mCherry = vaccinia inhibition (mCherry reporter); actives 0.63% (n = 310,000); AID 720579; Potency, µM (highest dose often 36.5 µM), most hits filed as inhibitors; Vaccinia virus mCherry reporter infection, fluorescence; calls by dose curve; tested in A549 cells; also: nearly all actives have a fitted effect of over 35% in size
# A number is an active result; . = inactive; ? = inconclusive; / = no result shown; [ ] = another dose, or the depositor's remark. Rows were chosen to be rich in hits. Some 7.5% of all compounds tested hit in one or more screens of this group. Unless noted, calls follow the shape of the dose curve; as a rule, active = well fitted curve in the direction sought with a large enough effect; inconclusive = small, poorly fitted or top-dose-only effect, or another doubt; inactive = no such curve, though single readings can be large; an effect the other way counts as inactive or inconclusive.
SMILES,FMDV antiviral,FBPA Giardia inh,Vaccinia Venus,HCMV inh,HCV inhibitor,Vaccinia mCherry
CC(Sc1nnc2c(n1)[nH]c1ccccc12)C(=O)NC1CCCCC1 (centres undefined),?,/,.,.,5.6µM,.
NNc1nc(-c2ccccc2)cc(-c2ccccc2)n1,.,.,/,.,13µM,/
CS(=O)(=O)Nc1ccc([N+](=O)[O-])cc1OC1CCCCC1,.,.,.,/,/,.
Oc1ccc(N=Nc2n[nH]c(-c3ccc(Br)cc3)n2)cc1,.,.,?,-87.8,.,?
CCCCCCC[n+]1c(/C=C/c2ccc(N(C)C)cc2)sc2ccccc21,/,/,.,/,/,?
O=C(CCl)Nc1c[nH]c(=O)[nH]c1=O,?,.,7.94µM,-64.1,?,7.08µM
Cc1cc(NC(=O)CSc2nc3c([nH]c4ccccc43)c(=O)n2-c2ccc(Cl)cc2)no1,.,/,?,.,/,?
O=C(COc1ccc(F)cc1)NCC1(N2CCCCC2)CCCCC1,.,/,.,.,.,.
Cn1c(=O)c2c(nc(Oc3ccc4ccccc4c3)n2C)n(C)c1=O,.,.,/,-76,.,/
CCCCNC(=O)/C=C/c1ccc(S(=O)(=O)Nc2ccc(OC)cc2)cc1,.,.,.,.,.,.
O=C(N[C@@H](c1ccccc1)[C@@H]1C[C@H]1C(=O)NCc1ccccc1)OCc1ccccc1,/,.,/,/,/,/
Cc1ccccc1NC(=O)N[C@H]1CC[C@@]23CCCN2C(=O)CCC[C@H]3C1Cc1ccccc1 (some centres undefined),/,/,/,.,/,/
Cc1sc2nc[nH]c(=O)c2c1-c1ccc(Cl)cc1,.,.,.,-74,.,.
COc1ccc(CCC(=O)N2CCc3c([nH]c4ccccc34)C2c2ccc(F)cc2)cc1 (centres undefined),.,/,.,-80,/,.
O=C(NCCCO)c1cc2c(cn1)[nH]c1ccccc12,.,.,/,.,.,/
COc1ccc(CCNC(=O)c2ccc3c(c2)N(Cc2c(F)cccc2Cl)C(=O)CS3)cc1OC,?,/,.,?,/,.
Cc1ccc(NC(=O)C2CCN(c3nnc(C)c4c(C)n(-c5ccccc5)nc34)CC2)cc1Cl,.,/,.,.,/,.
O=C(NCCCN1CCOCC1)c1ccc(Cl)c(S(=O)(=O)N2CCCCCC2)c1,.,.,/,-81.2,?,/
O=C(Nc1cccc(S(=O)(=O)N2CCCCC2)c1)c1ccccc1NS(=O)(=O)c1ccc(F)cc1,?,.,?,-98,?,?
CCC(CC)C(=O)c1c[nH]c(C(=O)NCc2ccccc2OC)c1,39.8µM,.,/,.,.,/
CCc1ccc(C2CC(=O)c3c([nH]c(C(=O)OC4CCCCCC4)c3C)C2)cc1 (centres undefined),.,/,.,.,/,.
COc1ccc(/C=C(/NC(=O)c2ccco2)C(=O)NCc2ccco2)cc1OC,.,.,.,?,.,.
CC(=O)Oc1ccc(-c2csnn2)cc1,.,.,.,?,.,/
CCOC(=O)[C@H]1[C@H]2COc3cc(OC)ccc3[C@@H]2N2C(=O)c3cc(C)ccc3NC(=O)[C@@]12C,.,/,.,.,.,.
CN(C)S(=O)(=O)c1cccc(N=C2SCCN2Cc2ccccc2)c1,?,.,.,.,10µM,?
SMILES,FMDV antiviral,FBPA Giardia inh,Vaccinia Venus,HCMV inh,HCV inhibitor,Vaccinia mCherry
Cc1nnc(N2CCCC(C(=O)Nc3cc(F)ccc3F)C2)c2nn(-c3ccccc3)c(C)c12 (centres undefined),.,/,?,.,11µM,?
COc1ccc(CC(=O)Nc2nc(-c3ccccc3)c(C(C)=O)s2)cc1OC,.,.,.,?,12.6µM,.
O=C(O)c1ccc2c(c1)C(=O)N([C@H](Cc1ccc(Cl)cc1)C(=O)O)C2=O,/,.,/,/,/,/
CC(C)(C)OC(=O)C(Cc1ccc(OC(C)(C)C)cc1)NC(=O)CNC(=O)OCc1ccccc1 (centres undefined),.,.,?,.,.,11µM
CC(C)COC(=O)N(C)C[C@H]1OCc2cnnn2CCCC(=O)N([C@@H](C)CO)C[C@H]1C,?,/,.,.,/,.
CCOc1ccc(-c2nnc(Nc3ccc(OC)c(C(=O)N4CCCCC4)c3)c3ccccc23)cc1,.,.,/,.,14µM,/
CCOc1ccccc1NC(=O)CN1C(=O)COc2ccc(S(=O)(=O)N3CCCCC3)cc21,.,/,.,.,/,.
COc1ccc(CN2CCc3ccccc3C2)c(OC)c1,.,?,.[7.34 µM],.,.,.[7.34 µM]
